Screens (PubChem)
TDP1 cell noCPT = qHTS for Inhibitors of human tyrosyl-DNA phosphodiesterase 1 (TDP1): qHTS in cells in absence of CPT; DT40 Tdp1-/- hTDP1 cells, no CPT, ATP luminescence, 48 h; Potency, µM (highest dose often 46.2 µM), for the others: at the highest dose activity change, negative = growth inhibition, hits mostly inhibitors; 420,000 tested, 15% active; note: potency is the fitted concentration of half-maximal effect; nearly all actives have a fitted effect of over 55% in size
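Cells were dispensed at 400 per well, compounds added by pin tool, plates incubated ≥48 hr at 37 °C, then CellTiter-Glo added for 30 min at room temperature before luminescence reading. Line: DT40 Tdp1-/- complemented with hTDP1; camptothecin omitted.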
TDP1 cell CPT = qHTS for Inhibitors of human tyrosyl-DNA phosphodiesterase 1 (TDP1): qHTS in cells in presence of CPT. chicken DT40 Tdp1-/-;hTDP1 cells + 20 nM CPT, ATP luminescence, 48 h. Potency, µM (top dose mostly 46.2 µM), for inactives: at the top dose activity change, negative = growth inhibition, usual class: inhibitors. 420,000 tested, 12% active. AID 686979, 2013; note: potency is the fitted concentration of half-maximal effect; nearly all actives have a fitted effect of over 55% in size
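Chicken DT40 Tdp1-/- cells complemented with human TDP1, 400 cells/well, exposed to compounds plus 20 nM camptothecin for at least 48 h at 37 C; viability read as ATP content by CellTiter-Glo luminescence.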
HT1080 IDH1KD tx = qHTS for induction of synthetic lethality in tumor cells producing 2HG: qHTS for the HT-1080-IDH1KD cell line; HT-1080 IDH1 knockdown viability, ATP luminescence, 48 h; Potency, µM (top dose mostly 46.1 µM), without a hit: at the highest dose activity, negative = toxicity, actives largely listed as cytotoxic; 360,000 tested, 2% active;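 note: potency is the fitted concentration of half-maximal effect; 0% = DMSO wells and -100% = cell-free medium wells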
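Cytotoxicity counter-line: IDH1KD HT-1080, 48 h, CellTiter-Glo. Curves classed by r2, magnitude and activity.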
HT1080-NT tox = qHTS for induction of synthetic lethality in tumor cells producing 2HG: qHTS for the HT-1080-NT fibrosarcoma cell line; HT-1080-NT fibrosarcoma viability, CellTiter-Glo ATP luminescence, 48 h; Potency, µM (doses to about 46.1 µM), without a hit: at the highest dose activity, negative = less viability, actives largely listed as cytotoxic; 360,000 tested, 1.6% active;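 note: NT is the 2HG producing partner of a matched IDH1 knockdown line; potency is the fitted concentration of half-maximal effect; 0% = DMSO-treated cells and -100% = media-only wells without cells; nearly all actives have a fitted effect of over 55% in size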
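Luminescent CellTiter-Glo readout after 48 hours of compound exposure at 37 degrees C defined viability of HT-1080-NT cells. Activity was normalized to DMSO wells and cell-free media wells; concentration-response curves were fitted and assigned curve classes.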
IL1B secr inh = qHTS for Inhibitors of Inflammasome Signaling: IL-1-beta AlphaLISA Primary Screen | THP-1 LPS/ATP IL-1B secretion, AlphaLISA, 16 h; hits give low values | activity change, % at 57.5 µM | 360,000 tested, 4.7% active | AID 743279, 2014; in the data active = activity change below about -50%; inconclusive = mostly about -30% to -49%
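THP-1 cells pretreated 1 hr with compounds (up to 57.5 uM final), then stimulated with LPS (250 ng/mL final) plus ATP (1.25 mM final); secreted IL-1B measured by AlphaLISA after 16 hr, decreased signal indicating inhibition.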
* hit, by the source's call; ? = inconclusive; / = no result given. The list is not random: actives were taken first. Their share in the collection is about 19%. Unless noted, calls come from the whole dose curve; as a rule, active = well fitted curve in the direction sought with a large enough effect; inconclusive = small, poorly fitted or top-dose-only effect, or another doubt; inactive = no such curve, though single readings can be large; an effect the other way counts as inactive or inconclusive. Unless noted, % is set by controls: 0 for no effect and ±100 for the full control effect.

SMILES | TDP1 cell noCPT | TDP1 cell CPT | HT1080 IDH1KD tx | HT1080-NT tox | IL1B secr inh
O=[N+]([O-])c1cc(Cl)ccc1N1CCOCC1 | -0.5% | -9.8% | -0.2% | -2.9% | -9.0
COc1cc(-c2coc3c(C(=O)NCc4ccc(N(C)C)cc4)cccc23)ccc1O | ? | 16.4µM* | ? | ? | -53.1*
Cc1cccc(C(=O)NCC(=O)N2CCN(S(=O)(=O)c3cc(C)ccc3C)CC2)c1 | ? | ? | -1.9% | -7.3% | 12.1
Cc1coc2c(C)c3oc(=O)c(CCC(=O)NCCCn4ccnc4)c(C)c3cc12 | ? | ? | -6.2% | -0.2% | ?
Cc1nc2cc(Cl)c(Cl)cc2n1-c1ccccn1 | -25.9% | -11.6% | -0.3% | 8.3% | 17.0
Cc1ccc(NC(=O)CN(C)C(=O)c2cc(S(=O)(=O)N(C)C)ccc2N2CCCC2)cc1 | -24.8% | ? | -3.6% | 1.3% | -10.0
COc1cc(OC)c(NC(=O)c2ccc3nc(C(C)C)oc3c2)cc1Cl | 18.4µM* | 9.2µM* | / | / | /
O=C(CNc1cccc(S(=O)(=O)N2CCOCC2)c1)Nc1ccccc1F | 6.8% | -9.3% | 9.1% | 21.0% | 21.3
C=CC[C@H](CC(=O)N(CCO)Cc1ccccc1)C(=O)N[C@H](C)COC(=O)[C@@H](CC=C)Cc1ccc(F)cc1 | 20.6µM* | ? | 3.1% | 1.6% | -16.0
CN(CC(=O)NCCc1ccccc1)S(=O)(=O)c1ccc(Br)s1 | -22.3% | 3.8% | -1.8% | -11.8% | -19.3
S=C(NCc1cccnc1)Nc1cccc2ccccc12 | ? | -23.0% | 16.4% | 15.5% | 9.4
Cc1ccc(C)c(OCc2cc(C(=O)N3CCc4sccc4C3)no2)c1 | 23.1µM* | 16.4µM* | 14.2% | 8.2% | ?
O=C(NCCc1ccccc1)c1ccc(CSc2nc3cccnc3n2Cc2ccccc2F)cc1 | 9.2µM* | ? | / | / | /
CCc1cc(C(=O)Nc2ccccc2N2CCOCC2)sc1C | ? | ? | 9.4% | 7.2% | -11.7
CC(C)(C)NC(=O)/C(=C/c1ccco1)c1ccccc1 | -14.2% | -27.6% | 9.8% | 21.0% | -4.0
CCc1ccccc1NC(=S)N(CCOC)C(C)c1ccco1 (configuration not stated) | ? | ? | -2.7% | 2.8% | -9.5
CCN(CC)S(=O)(=O)c1ccc(NC(=O)[C@H](CSCc2ccccc2)N2Cc3ccccc3C2=O)cc1 | ? | 20.6µM* | -5.8% | 4.8% | /
O=C(NCc1ccccc1)C1Nc2ccc(OC(F)(F)F)cc2C2C=CCC12 (configuration not stated) | ? | 23.1µM* | 6.9% | 4.2% | 12.9
Cc1cc(=O)c2c(=O)[nH][nH]c2[nH]1 | -18.8% | 16.9% | 5.6% | -1.5% | -2.5
Cc1cccc(NC(=O)c2ccc(C)c(S(=O)(=O)N3CCOCC3)c2)n1 | -1.1% | 4.6% | 1.0% | 1.2% | 0.6
FC(F)(F)c1ccccc1-c1ccc2ncnc(NCc3cccs3)c2c1 | ? | 23.1µM* | / | / | /
Cc1nc2c(sc(=S)n2Cc2ccco2)c(=O)n1CC(=O)Nc1cc(F)ccc1F | ? | 11.6µM* | 8.0% | -1.2% | 6.5
Cc1cc(C)nc(-n2nc(C)cc2NC(=O)CN2CCC(C)CC2)n1 | 5.8µM* | 5.17µM* | -6.3% | -1.9% | 14.2
CCN(CC(=O)Nc1ccc(NC(C)=O)cc1)C(=O)c1cc(-c2ccccc2Cl)nc2ccccc12 | 14.6µM* | ? | -4.6% | ? | -6.0
CC(=O)Oc1ccccc1C(=O)N(C1CCCCC1)C1CCCCC1 | 13µM* | 23.1µM* | -29.6% | -29.3% | 0.0
Cc1noc(C)c1-c1ccc(C(=O)NCc2cccnc2)c2occc12 | 18.4µM* | 13µM* | -17.9% | -8.0% | 79.4
O=C1CC(c2ccc(Cl)cc2)CC(=O)C1CS(=O)(=O)c1ccccc1 (configuration not stated) | -4.3% | 1.9% | 0.0% | -7.3% | -58.4*
